Test results from the supplement of paper PMC8728848.
About 410 targets per protein were measured; listed, in parts, are those with the strongest signals and a random draw of the rest.

Tests used:
Experiment in all cases: glycan array binding signal (z-score within array); higher = stronger binding
Details in all cases: glycan notation: IUPAC condensed, linker removed; mutation: N130D
[1] = target: Fuc(a1-2)Gal(b1-3)[Fuc(a1-4)]GlcNAc
Outline: (§1)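 The binding signal is a Z-score computed within each array. Data were drawn from 3228 arrays in the Consortium for Functional Glycomics database, restricted to those with a known protein sequence. Scores were averaged over arrays of the same protein sequence at different concentrations or buffers, and over linkers, and negative values can be taken as non-binding.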

[2] = target: Fuc(a1-2)Gal(b1-4)GlcNAc(b1-2)Man(a1-3)[Fuc(a1-2)Gal(b1-4)GlcNAc(b1-2)Man(a1-6)]Man(b1-4)GlcNAc(b1-4)[Fuc(a1-6)]GlcNAc
Outline: as §1

[3] = target: Fuc(a1-2)Gal(b1-4)GlcNAc(b1-3)Gal(b1-4)GlcNAc(b1-3)Gal(b1-4)GlcNAc
Outline: as §1

[4] = target: Fuc(a1-2)[Gal(a1-3)]Gal(b1-3)GlcNAc(b1-3)GalNAc
Outline: as §1

[5] = target: Fuc(a1-2)[Gal(a1-3)]Gal(b1-4)GlcNAc(b1-3)GalNAc
Outline: as §1

[6] = target: Fuc(a1-2)[Gal(a1-3)]Gal(b1-4)[Fuc(a1-3)]GlcNAc(b1-3)GalNAc
Outline: as §1

[7] = target: Fuc(a1-2)[GalNAc(a1-3)]Gal(b1-4)GlcNAc(b1-6)GalNAc
Outline: as §1

[8] = target: Fuc(a1-3)[Gal(b1-4)]GlcNAc6S
Outline: as §1

Fuc(b1-3)GlcNAc = target: Fuc(b1-3)GlcNAc
Outline: as §1

[9] = target: Gal(a1-4)Gal(b1-4)GlcNAc(b1-3)Gal(b1-4)Glc
Outline: as §1

[10] = target: Gal(b1-3)[Fuc(a1-4)]GlcNAc(b1-3)Gal(b1-4)[Fuc(a1-3)]GlcNAc
Outline: as §1

[11] = target: Gal(b1-3)[Fuc(a1-4)]GlcNAc(b1-6)GalNAc
Outline: as §1

Gal(b1-4)GlcNAc(b1-2)Man = target: Gal(b1-4)GlcNAc(b1-2)Man
Outline: as §1

[12] = target: Gal(b1-4)GlcNAc(b1-2)Man(a1-6)[GlcNAc(b1-2)Man(a1-3)]Man(b1-4)GlcNAc(b1-4)GlcNAc
Outline: as §1

[13] = target: Gal(b1-4)GlcNAc(b1-3)Gal(b1-4)GlcNAc(b1-3)Gal(b1-4)GlcNAc(b1-2)Man(a1-3)[Gal(b1-4)GlcNAc(b1-3)Gal(b1-4)GlcNAc(b1-3)Gal(b1-4)GlcNAc(b1-2)Man(a1-6)]Man(b1-4)GlcNAc(b1-4)GlcNAc
Outline: as §1

[14] = target: Gal(b1-4)GlcNAc(b1-3)Gal(b1-4)GlcNAc(b1-3)Gal(b1-4)GlcNAc(b1-3)Gal(b1-4)GlcNAc(b1-3)Gal(b1-4)GlcNAc(b1-2)[Gal(b1-4)GlcNAc(b1-3)Gal(b1-4)GlcNAc(b1-3)Gal(b1-4)GlcNAc(b1-3)Gal(b1-4)GlcNAc(b1-3)Gal(b1-4)GlcNAc(b1-6)]Man(a1-6)[Gal(b1-4)GlcNAc(b1-3)Gal(b1-4)GlcNAc(b1-3)Gal(b1-4)GlcNAc(b1-3)Gal(b1-4)GlcNAc(b1-3)Gal(b1-4)GlcNAc(b1-2)Man(a1-3)]Man(b1-4)GlcNAc(b1-4)[Fuc(a1-6)]GlcNAc
Outline: as §1

[15] = target: Gal(b1-4)GlcNAc(b1-3)Gal(b1-4)GlcNAc(b1-3)[Gal(b1-4)GlcNAc(b1-3)Gal(b1-4)GlcNAc(b1-6)]GalNAc
Outline: as §1

[16] = target: Gal3S(b1-4)[Fuc(a1-3)]GlcNAc
Outline: as §1

Gal6S(b1-3)GlcNAc6S = target: Gal6S(b1-3)GlcNAc6S
Outline: as §1

[17] = target: GalNAc(a1-3)GalNAc(b1-3)Gal(a1-4)Gal(b1-4)GlcNAc
Outline: as §1

GalNAc(b1-3)GlcNAc = target: GalNAc(b1-3)GlcNAc
Outline: as §1

GalNAc3S(b1-4)GlcNAc3S = target: GalNAc3S(b1-4)GlcNAc3S
Outline: as §1

[18] = target: GlcNAc(a1-4)Gal(b1-4)GlcNAc(b1-3)Gal(b1-4)GlcNAc
Outline: as §1

[19] = target: GlcNAc(b1-3)[GlcNAc(b1-4)][GlcNAc(b1-6)]GlcNAc
Outline: as §1

[20] = target: Man(a1-2)Man(a1-2)Man(a1-3)Man
Outline: as §1

[21] = target: Man(a1-2)Man(a1-6)[Man(a1-3)]Man(a1-6)[Man(a1-2)Man(a1-2)Man(a1-3)]Man
Outline: as §1

[22] = target: Neu5Ac(a2-3)Gal(b1-3)GlcNAc(b1-6)GalNAc
Outline: as §1

Neu5Ac(a2-3)Gal(b1-4)Glc = target: Neu5Ac(a2-3)Gal(b1-4)Glc
Outline: as §1

[23] = target: Neu5Ac(a2-3)Gal(b1-4)GlcNAc(b1-2)Man
Outline: as §1

[24] = target: Neu5Ac(a2-3)Gal(b1-4)GlcNAc(b1-2)[Neu5Ac(a2-3)Gal(b1-4)GlcNAc(b1-6)]Man(a1-6)[Neu5Ac(a2-3)Gal(b1-4)GlcNAc(b1-2)Man(a1-3)][GlcNAc(b1-4)]Man(b1-4)GlcNAc(b1-4)GlcNAc
Outline: as §1

B1: Pwp5 DD (Candida glabrata) (protein)
chain: MGSSHHHHHHSSGLVPRGSHMASANPVPLTNVCYFPEEYPRQAGFRAITAGLASTILQGSVDELLNYSGLSSLTTQQTTTTTPNFQLPTLPLPTNVYGLTVVPLYLLVQLQGYFVPPVSGQYTFSLENTDDAAIIFFGNPSAFPCGDLSAWPQASADDITVTDGTFPSRTLFLKAGVAYPMRISYYNSLGSGNLAVSFTDPGGTKRTNWNGYIWRYNSCSTCTYT
glycan array binding signal (z-score) [1]: 0.621 | glycan array binding signal (z-score) [2]: 2.89 | glycan array binding signal (z-score) [3]: -1.56 | glycan array binding signal (z-score) [4]: -0.233 | glycan array binding signal (z-score) [5]: 0.126 | glycan array binding signal (z-score) [6]: -0.895 | glycan array binding signal (z-score) [7]: -0.759 | glycan array binding signal (z-score) [8]: -0.328 | glycan array binding signal (z-score) (Fuc(b1-3)GlcNAc): -0.571 | glycan array binding signal (z-score) [9]: 0.021 | glycan array binding signal (z-score) [10]: -0.574 | glycan array binding signal (z-score) [11]: 4.76 | glycan array binding signal (z-score) (Gal(b1-4)GlcNAc(b1-2)Man): -0.513 | glycan array binding signal (z-score) [12]: 3.33 | glycan array binding signal (z-score) [13]: 3.2 | glycan array binding signal (z-score) [14]: 3.61 | glycan array binding signal (z-score) [15]: -0.447 | glycan array binding signal (z-score) [16]: -0.734 | glycan array binding signal (z-score) (Gal6S(b1-3)GlcNAc6S): 2.71 | glycan array binding signal (z-score) [17]: 1.09 | glycan array binding signal (z-score) (GalNAc(b1-3)GlcNAc): -0.687 | glycan array binding signal (z-score) (GalNAc3S(b1-4)GlcNAc3S): 3.21 | glycan array binding signal (z-score) [18]: 0.377 | glycan array binding signal (z-score) [19]: -0.559 | glycan array binding signal (z-score) [20]: -0.413 | glycan array binding signal (z-score) [21]: -0.259 | glycan array binding signal (z-score) [22]: 0.895 | glycan array binding signal (z-score) (Neu5Ac(a2-3)Gal(b1-4)Glc): -0.436 | glycan array binding signal (z-score) [23]: 2.67 | glycan array binding signal (z-score) [24]: 11.6
